Several values for one entry are separate records, joined by “and”; a condition that tells them apart may be missing. Equal values may be shown once. Screen size: about 5,500 compounds; about 2,000 (36%) were called active. Not shown: some 18% with an inconclusive outcome. Some of the results follow. Unmarked numbers belong to inactive results. Rule as the data show it: active = normalized growth mostly below about 0.91 (no sharp cut-off); inconclusive = no clear call, values can overlap the other calls; inactive = mostly above about 0.92.
Assay: chemical genetic growth profiling, strain panel (AID 1159580);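 also: tested at 20 µM; growth read once vehicle control cultures reached saturation at 30 °C; 1 = growth at the plate median or of vehicle wells; lower values mean less growth of the strain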
Details: S. cerevisiae deletion strains, growth OD

SMILES: C[C@@H]1CC[C@@]23CCC4(C)[C@@](C=CC5[C@@]6(C)CC[C@H](O)C(C)(C)C6CC[C@]54C)(OC2=O)C3[C@H]1C (some centres not stated)
- normalized growth (locus YAL021C, strain ccr4, hits give low values): 0.999
- normalized growth (locus YAL026C, strain drs2, hits give low values): 1.01
- normalized growth (locus YAL030W, strain snc1, hits give low values): 1
- normalized growth (locus YBL061C, strain skt5, hits give low values): 1.06
- normalized growth (locus YBR009C, strain hhf1, hits give low values): 1
- normalized growth (locus YBR021W, strain FUR4, hits give low values): 0.999
- normalized growth (locus YBR023C, strain chs3, hits give low values): 1.02
- normalized growth (locus YBR171W, strain sec66, hits give low values): 1
- normalized growth (locus YBR229C, strain ROT2, hits give low values): 1
- normalized growth (locus YBR231C, strain swc5, hits give low values): 1.09
- normalized growth (locus YBR279W, strain paf1, hits give low values): 1.09 [resistant] (active)
- normalized growth (locus YCL011C, strain gbp2, hits give low values): 1
- normalized growth (locus YCL016C, strain dcc1, hits give low values): 1.08
- normalized growth (locus YCL029C, strain bik1, hits give low values): 1.02
- normalized growth (locus YCL061C, strain MRC1, hits give low values): 0.991
- normalized growth (locus YCL069W, strain vba3, hits give low values): 1.01
- normalized growth (locus YCR088W, strain abp1, hits give low values): 1
- normalized growth (locus YDL005C, strain med2, hits give low values): 1.01
- normalized growth (locus YDL035C, strain GPR1, hits give low values): 1
- normalized growth (locus YDL040C, strain nat1, hits give low values): 1.06
- normalized growth (locus YDL074C, strain BRE1, hits give low values): 1.04
- normalized growth (locus YDL101C, strain DUN1, hits give low values): 1.02
- normalized growth (locus YDL134C, strain PPH21, hits give low values): 1.03
- normalized growth (locus YDL185W, strain tfp1, hits give low values): 1.01
- normalized growth (locus YDL192W, strain arf1, hits give low values): 1.05
- normalized growth (locus YDR001C, strain nth1, hits give low values): 1.01
- normalized growth (locus YDR069C, strain doa4, hits give low values): 0.985
- normalized growth (locus YDR101C, strain arx1, hits give low values): 1.03
- normalized growth (locus YDR137W, strain rgp1, hits give low values): 1.16 [resistant] (active)
- normalized growth (locus YDR159W, strain sac3, hits give low values): 1.1
- normalized growth (locus YDR162C, strain NBP2, hits give low values): 1.04
- normalized growth (locus YDR195W, strain ref2): 0.955
- normalized growth (locus YDR297W, strain sur2, hits give low values): 1
- normalized growth (locus YDR318W, strain mcm21, hits give low values): 1.01
- normalized growth (locus YDR334W, strain swr1, hits give low values): 1
- normalized growth (locus YDR335W, strain msn5, hits give low values): 1.01
- normalized growth (locus YDR388W, hits give low values): 1.01
- normalized growth (locus YDR392W, strain spt3, hits give low values): 1.02
- normalized growth (locus YDR502C, strain sam2, hits give low values): 1
- normalized growth (locus YEL003W, strain gim4, hits give low values): 0.99
- normalized growth (locus YEL037C, strain rad23, hits give low values): 1.04
- normalized growth (locus YEL061C, strain CIN8 (second series), hits give low values): 1
- normalized growth (locus YEL061C, strain CIN8, hits give low values): 1.02
- normalized growth (locus YER015W, strain faa2, hits give low values): 1
- normalized growth (locus YER016W, strain bim1, hits give low values): 1.17 [resistant] (active)
- normalized growth (locus YER110C, hits give low values): 0.995
- normalized growth (locus YER111C, strain swi4, hits give low values): 1.04
- normalized growth (locus YER155C, strain BEM2 (second series), hits give low values): 0.967
- normalized growth (locus YER155C, strain BEM2, hits give low values): 1.03
- normalized growth (locus YER167W, strain BCK2, hits give low values): 1.01
- normalized growth (locus YFR010W, strain ubp6, hits give low values): 1.02
- normalized growth (locus YGL078C, strain dbp3, hits give low values): 1
- normalized growth (locus YGL086W, strain mad1, hits give low values): 1.02
- normalized growth (locus YGL167C, strain pmr1, hits give low values): 1.02
- normalized growth (locus YGL173C, strain kem1, hits give low values): 0.991
- normalized growth (locus YGL227W, strain vid30, hits give low values): 1
- normalized growth (locus YGL240W, strain doc1, hits give low values): 0.99
- normalized growth (locus YGL248W, strain PDE1, hits give low values): 1.03
- normalized growth (locus YGL253W, strain hxk2, hits give low values): 1.03
- normalized growth (locus YGR078C, strain PAC10, hits give low values): 1.03
- normalized growth (locus YGR135W, strain pre9, hits give low values): 0.993
- normalized growth (locus YGR229C, strain SMI1, hits give low values): 1.08
- normalized growth (locus YGR252W, strain gcn5, hits give low values): 1.07
- normalized growth (locus YHR013C, strain ard1, hits give low values): 1.06
- normalized growth (locus YHR027C, strain rpn1, hits give low values): 1.01
- normalized growth (locus YHR030C, strain SLT2, hits give low values): 1.03 and 1.01
- normalized growth (locus YHR079C, strain IRE1 (second series), hits give low values): 0.998
- normalized growth (locus YHR079C, strain IRE1, hits give low values): 0.999
- normalized growth (locus YHR094C, strain hxt1, hits give low values): 1.14 [resistant] (active)
- normalized growth (locus YHR129C, strain ARP1, hits give low values): 1.03
- normalized growth (locus YHR142W, strain chs7, hits give low values): 1.06
- normalized growth (locus YHR200W, strain rpn10, hits give low values): 0.988
- normalized growth (locus YIL066C, strain RNR3, hits give low values): 1.04
- normalized growth (locus YIL073C, strain SPO22, hits give low values): 1.05
- normalized growth (locus YIL125W, strain kgd1, hits give low values): 0.992
- normalized growth (locus YIR030C, strain dcg1, hits give low values): 1.18 [resistant] (active)
- normalized growth (locus YJL092W, strain hpr5, hits give low values): 1.01
- normalized growth (locus YJL095W, strain BCK1 (second series), hits give low values): 1.03
- normalized growth (locus YJL095W, strain BCK1, hits give low values): 1.06 and 1.01
- normalized growth (locus YJL115W, strain asf1, hits give low values): 1.03
- normalized growth (locus YJL129C, strain trk1, hits give low values): 1.03
- normalized growth (locus YJL134W, strain LCB3, hits give low values): 1.02
- normalized growth (locus YJL154C, strain vps35, hits give low values): 1
- normalized growth (locus YJL164C, strain tpk1, hits give low values): 1.01
- normalized growth (locus YJL166W, strain qcr8, hits give low values): 1.01
- normalized growth (locus YJL187C, strain SWE1 (second series), hits give low values): 1.01
- normalized growth (locus YJL187C, strain SWE1, hits give low values): 0.996

From PubChem BioAssay AID1159580 (chemical genetic matrix, 2015)
